In the library only some 3.2% were active in any assay of this set; here they are far more common.
KDM4E inh: JMJD2E (human) inhibition; B2RXH2; JMJD2E catalytic domain, FDH-coupled NADH fluorescence (FDH is formaldehyde dehydrogenase); Potency, µM (doses to about 57.1 µM), without a hit: top-dose activity change, negative = inhibition, usual class: inhibitors; AID 2147; 230,000 tested, 1.6% active; active means well fitted inhibition curve with a large enough effect, not every such curve was filed as active; inconclusive means small, poorly fitted or top-dose-only effect, or another doubt; inactive means no such curve, though single readings can be large or run the other way;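 further: potency means the concentration at half of the fitted maximal effect; 0% = wells with enzyme and -100% = buffer wells without enzyme; nearly all actives have a fitted effect of over 50% in size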
Target sequence (B2RXH2 1-337 limits assumed): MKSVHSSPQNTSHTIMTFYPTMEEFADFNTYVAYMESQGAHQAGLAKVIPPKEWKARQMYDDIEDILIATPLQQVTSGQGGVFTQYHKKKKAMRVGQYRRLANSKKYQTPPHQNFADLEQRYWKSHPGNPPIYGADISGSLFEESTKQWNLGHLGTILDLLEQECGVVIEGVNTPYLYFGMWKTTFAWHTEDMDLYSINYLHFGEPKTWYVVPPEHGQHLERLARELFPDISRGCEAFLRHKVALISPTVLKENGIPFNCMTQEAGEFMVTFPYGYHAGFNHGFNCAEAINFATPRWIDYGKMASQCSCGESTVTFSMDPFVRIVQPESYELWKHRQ
CBFb-RUNX1 inh: CBF-beta/RUNX1 interaction disruption; Potency, µM (highest dose often 59.8 µM), without a hit: at the top dose activity, negative = inhibition, usual class: inhibitors; Q01196+Q13951; AlphaScreen CBFb-His/RUNX1-biotin binding, biochemical; 230,000 tested, under 10 active; further: % of control where 0% means no effect
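Room-temperature protein-protein interaction test with 30 nM each of His-tagged CBF-beta and biotinylated RUNX1, 15 min with compound, then 90 min with nickel plus streptavidin beads. Signal read in AlphaScreen mode.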
Tau fluor cs: counter-screen for tau fibril formation inhibitors; tau K18 P301L Alexa594 fluorescence, heparin fibrillization; Potency, µM (titrated, usually from 57.7 µM), for inactives: at the top dose activity change, negative = decrease; 280,000 tested, 0.93% active; AID 1463; further: potency means the concentration at half of the fitted maximal effect; on the % scale 0 is the no-effect control and ±100 the full control effect; nearly all actives have a fitted effect of over 55% in size
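Human K18 P301L tau (15 uM unlabeled plus 0.24 uM Alexa 594-labeled, final) in 100 mM sodium acetate pH 7 was mixed with compound and 20 uM heparin and incubated 6 hr at 37 C.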
LMNA splice mod: modulators of lamin A splicing; HeLa LMNA splicing GFP/RFP minigene ratio, 48 h; Potency, µM (series often up to 46.1 µM), without a hit: at the highest dose ratio change, negative = inhibition, usual class: inhibitors; 200,000 tested, 0.01% active; active means well fitted inhibition curve with a large enough effect in the signal ratio, with a control signal flat, not every such curve was filed as active; inconclusive means small, poorly fitted or top-dose-only effect, or effect the other way, or a change in a side signal; the % refers to the signal ratio; further: potency means the concentration at half of the fitted maximal effect; on the % scale 0 is the no-effect control and ±100 the full control effect
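S3 HeLa stable clones carrying a lamin A-EGFP splicing minigene plus DsRed2 were seeded at 600 cells/well in Opti-MEM with 2% FBS, pin-dosed and incubated 48 h at 37°C. Acumen cytometry (488 nm) gave the GFP/RFP total-intensity ratio.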
Tau fibril ThT: blocks human tau fibril formation measured by thioflavin T. P10636. recombinant tau K18 P301L, heparin-induced fibrillization, ThT fluorescence. Potency, µM (series often up to 57.4 µM), for the others: at the top dose activity, negative = inhibition, most hits filed as inhibitors. 270,000 tested, 2.1% active. AID 1460; further: potency means the concentration at half of the fitted maximal effect; on the % scale 0 is the no-effect control and ±100 the full control effect; nearly all actives have a fitted effect of over 55% in size
Target sequence (P10636 561-689 P618L limits assumed): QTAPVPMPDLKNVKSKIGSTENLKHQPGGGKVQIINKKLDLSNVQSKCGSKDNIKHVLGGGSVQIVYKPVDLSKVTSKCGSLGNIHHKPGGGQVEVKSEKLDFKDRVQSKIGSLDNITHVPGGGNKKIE
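Recombinant human tau K18 fragment […] carrying P301L, 15 uM unlabeled plus 0.24 uM Alexa 594-labeled, was fibrillized with 20 uM heparin in 100 mM sodium acetate pH 7 for 6 hr at 37 C; 30 uM ThT fluorescence read after 1 hr.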
Tau fibril FP: blocks human tau fibril formation measured by polarization | AID 1468 | K18 P301L tau heparin fibrillization, Alexa594 FP, 6 h | P10636 | Potency, µM (doses to about 57.7 µM), for the others: at the top dose activity, negative = inhibition, usual class: inhibitors | 280,000 tested, 0.39% active; further: potency means the concentration at half of the fitted maximal effect; on the % scale 0 is the no-effect control and ±100 the full control effect; nearly all actives have a fitted effect of over 55% in size
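K18 P301L tau (15 uM unlabeled/0.24 uM Alexa 594-labeled, final) + compound + heparin 20 uM final; 100 mM NaOAc pH 7; 6 hr 37 C; ThT 30 uM final added, 1 hr RT; FP ex 555/em 632 nm.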
Tau fibril TEM: Inhibits human tau fibrillization; shares compounds with Tau fibril ThT; recombinant tau K18 P301L fibrillization, TEM grading; hits give high values; fibril grade (0 = clumped fibrils, 4 = only tiny pieces) (no concentration beside the values); 45 tested, 70% active;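 active means compounds whose electron micrographs showed tau fibrils broken into shorter filaments or fragments, graded high on fibril breakup; inconclusive means micrographs gave an unclear fibril picture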
tau sediment: reduces sedimented tau K18 P301L aggregates; shares compounds with Tau fibril ThT; recombinant tau K18 P301L (four-repeat tau fragment), sedimentation SDS-PAGE densitometry; inhibition, % at 100 µM; 110 tested, 50% active; AID 1720; in the data active means inhibition above about 40%; inconclusive means no clear call, values can overlap the other calls; inactive means below about 18%
Starred values were filed as active, the others as inactive; ? = inconclusive; . = not tested or not shown; [ ] = remark or other dose. Unless noted, the call rests on the fitted dose curve; in most records, active means well fitted curve in the direction sought with a large enough effect; inconclusive means small, poorly fitted or top-dose-only effect, or another doubt; inactive means no such curve, though single readings can be large; an effect the other way counts as inactive or inconclusive.

SMILES	KDM4E inh	CBFb-RUNX1 inh	Tau fluor cs	LMNA splice mod	Tau fibril ThT	Tau fibril FP	Tau fibril TEM	tau sediment
CC(C)Cn1c(O)c(/C=C2\C=NN=C2c2ccccc2)sc1=S	1%	-9%	-27%	?	-11%	20µM*	.	14
COc1ccc(-c2nnc3n2N=C(c2ccc(OC)cc2OC)CS3)cc1	.	-10%	.	.	.	.	.	.
O=C(O)CC1S/C(=N/N=C/c2ccc(-c3ccccc3[N+](=O)[O-])o2)NC1=O (centres undefined)	-28%	-12%	-30%	?	2.2µM*	?	4*	58*
CCC1CCCCN1S(=O)(=O)c1ccc(N2CCCCS2(=O)=O)cc1 (centres undefined)	.	.	-6%	12%[46 µM]	0%	3%	.	.
Cc1ccc(C2=NNC(=Nc3ccc(F)cc3)SC2)cc1	-1%	?	?	?	16µM*	-21%	3*	?
O=C(NCCCO)Nc1ccc2nc(-c3ccco3)c(-c3ccco3)nc2c1	?	.	7.1µM*[quencher]	-11%	?	?	4.5*	74*
Nc1ccc(-c2ccc3ccccc3n2)cc1	?	26%	?	?	?	13%	.	10
CC1CCN(C(=O)c2ccc3c(c2)N(Cc2ccccc2F)C(=O)c2ccccc2S3(=O)=O)CC1	.	.	-19%	.	0%	6%	.	.
O=C1C=C(O)c2ccccc2C1=O	?	-27%	-14%	13%	?	?	.	.
Cc1ccc(NC(=O)N2CCN(c3ccccn3)CC2)cc1	?	6%	-3%	17%	?	1%	.	18
COc1ccc(NC(=O)Cn2cc(S(=O)(=O)N3CCN(c4ccccc4F)CC3)c3ccccc3c2=O)cc1Cl	.	.	-14%	.	11%	13µM*	.	7
COc1cc(Nc2c3c(nc4ccccc24)CCCC3)cc(OC)c1OC	4%	-11%	-24%	.	?	1%	.	.
COc1cccc(C2=Nn3c(nnc3-c3cccc(OC)c3OC)SC2)c1	.	-7%	.	.	.	.	.	.
COc1ccccc1NC(=O)C(Cc1ccccc1)NS(=O)(=O)c1ccc2c(c1)CCN2C(C)=O (centres undefined)	.	.	-3%	.	-1%	1%	.	.
CC(=O)NCCNc1nc(-c2cccc(C#N)c2)nc2ccccc12	.	.	.	-2%	.	.	.	.
Cc1nn(-c2ccccc2)c(N)c1C1(O)C(=O)N(C(C)C)c2ccccc21 (centres undefined)	2%	4%	-13%	-3%	-12%	-7%	.	.
CCOc1ccc(/C=N/NC(=O)c2ccc(Cn3cc([N+](=O)[O-])cn3)o2)cc1	-4%	0%	-10%	6%	-22%	-6%	.	.
CC(/C=C1\SC(=S)N(NC(=O)c2cccc(O)c2)C1=O)=C\c1ccccc1	?	?	14µM*[quencher]	?	7.1µM*	14µM*	0	?
CN(C(=S)Nc1cccnc1)c1ccc(O)cc1	?	?	?	?	2µM*	3.2µM*	2*	51*
COc1ccc(C(=O)/C=C/c2ccc(OC)c(O)c2)c(F)c1	-4%	6%	-2%	?	1%	-4%	.	.
Cc1ccc(C(=O)Nc2nc(=O)n(C(=O)C3CC3)s2)cc1	0%	-10%	-22%	-12%	8.9µM*	?	?	49*
O=C(CN1CC[n+]2c(-c3cccs3)csc21)c1ccc(-c2ccccc2)cc1	0%	-11%	22%	.	27%	5%	.	.
CCOC(=O)c1nn(-c2ccccc2)c(=O)c2c(N)sc(C)c12	.	.	.	.	.	.	.	4
Cc1cccc2nc(Cn3c(=O)n(-c4ccc(Cl)cc4)c(=O)c4c5c(sc43)CCC5)cc(=O)n12	.	.	1%	.	-19%	9%	.	.

Assay outcomes deposited in PubChem BioAssay by National Center for Advancing Translational Sciences (NCATS).
